Experimental data from PubChem BioAssay (EPA / NIEHS).
Results filed as inconclusive are left out. The source made the active and inactive calls. How the source made its calls, unless noted: active means hit-call score of the fitted dose curve at least 0.9, where 1 is the maximum; inconclusive means response in the unintended direction; inactive means score below 0.9.

What was measured:
[1] = Tanguay_ZF_120hpf_YSE_legacy: (Legacy) Oregon State University Tanguay Lab 120 Hour Post-fertilization zebrafish Assay for Yolk Sac Edema (AID 2283634);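 on AC50: actives raise the incidence of yolk sac edema above the DMSO baseline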
How it was run: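 Single dechorionated embryos were held in sealed plates at 28C with test chemical (0.64% DMSO final) from 6 hpf until 120 hpf. Edema of the yolk sac was then recorded as a binary endpoint; non-mortality endpoints were skipped for dead embryos.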

[2] = Tanguay_ZF_120hpf_AXIS_legacy: (Legacy) Oregon State University Tanguay Lab 120 Hour Post-fertilization zebrafish Assay for Body Axis Malformation (AID 2283635);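 on AC50: potency for an increased fraction of larvae scored with body axis malformation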
How it was run: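 Each dechorionated embryo was exposed alone from 6 hpf, with DMSO at 0.64% (vol/vol) and trimethyltin chloride 5 uM as positive control. Axis malformation was recorded at 120 hpf unless the embryo had died.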

[3] = Tanguay_ZF_120hpf_EYE_legacy: (Legacy) Oregon State University Tanguay Lab 120 Hour Post-fertilization zebrafish Assay for Eye Malformation (AID 2283636);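 further: binary presence or absence of eye malformation scored by brightfield in 120 hpf larvae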
How it was run: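 Static waterborne exposure of dechorionated zebrafish embryos (strain Tropical 5D), 6 to 120 hpf, sealed plates at 28C, 0.64% DMSO vehicle. Eye malformation is scored as a binary endpoint, with gain of signal analysed relative to DMSO.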

[4] = Tanguay_ZF_120hpf_SNOU_legacy: (Legacy) Oregon State University Tanguay Lab 120 Hour Post-fertilization zebrafish Assay for Snout Malformation (AID 2283637)
How it was run: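 Dechorionated zebrafish, individually housed from 6 hpf in covered, sealed wells at 28C with 0.64% DMSO vehicle, were examined at 120 hpf for snout malformation. Responses were binary and analysed positive-direction relative to DMSO.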

[5] = Tanguay_ZF_120hpf_JAW_legacy: (Legacy) Oregon State University Tanguay Lab 120 Hour Post-fertilization zebrafish Assay for Jaw Malformation (AID 2283638);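 on AC50: active means more embryos with jaw malformation than DMSO controls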
How it was run: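 Wild-type 5D embryos, chorion removed at 4 hpf, dosed singly from 6 hpf; 28C static, sealed, foil-covered, to 120 hpf. Endpoint: jaw defect yes/no (brightfield); mortality excludes scoring.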

[6] = Tanguay_ZF_120hpf_OTIC_legacy: (Legacy) Oregon State University Tanguay Lab 120 Hour Post-fertilization zebrafish Assay for Otic Vesicle Malformation (AID 2283639)
How it was run: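 Wild-type zebrafish larvae, whole-embryo exposure from early stage to 120 hpf at 28C. Binary brightfield scoring of otic vesicle morphology, fitted in the positive direction against the DMSO baseline.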

[7] = Tanguay_ZF_120hpf_PE_legacy: (Legacy) Oregon State University Tanguay Lab 120 Hour Post-fertilization zebrafish Assay for Pericardial Edema (AID 2283640);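 on AC50: potency for increased incidence of pericardial edema versus DMSO baseline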
How it was run: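 Zebrafish larvae are exposed from early development to 120 hpf at 28C, with 0.64% DMSO final. Each surviving larva receives a yes/no pericardial edema call by brightfield imaging, analysed relative to the DMSO baseline.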

[8] = Tanguay_ZF_120hpf_BRAI_legacy: (Legacy) Oregon State University Tanguay Lab 120 Hour Post-fertilization zebrafish Assay for Brain Malformation (AID 2283641)
How it was run: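 Static exposure of staged wild-type embryos until 120 hpf, kept at 28C with light excluded and final DMSO of 0.64% (vol/vol). Presence or absence of brain malformation was noted under brightfield; mortality precluded scoring.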

[9] = Tanguay_ZF_120hpf_SOMI_legacy: (Legacy) Oregon State University Tanguay Lab 120 Hour Post-fertilization zebrafish Assay for Somite Malformation (AID 2283647)
How it was run: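 Somitogenesis defects are recorded as binary calls in whole larvae at 120 hpf after continuous static chemical exposure starting at 6 hpf in dechorionated 5D embryos. DMSO serves as negative control and baseline.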

[10] = Tanguay_ZF_120hpf_PFIN_legacy: (Legacy) Oregon State University Tanguay Lab 120 Hour Post-fertilization zebrafish Assay for Pectoral Fin Malformation (AID 2283648);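 further: each larva judged yes or no for fin defect by brightfield with dead larvae skipped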
How it was run: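 Scoring of pectoral fin malformation was binary, made at 120 hpf on larvae exposed statically from 6 hpf after enzymatic chorion removal. Activity was fitted upward relative to DMSO controls at 0.64% (vol/vol).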

[11] = Tanguay_ZF_120hpf_CFIN_legacy: (Legacy) Oregon State University Tanguay Lab 120 Hour Post-fertilization zebrafish Assay for Caudal Fin Malformation (AID 2283649)
How it was run: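 Single dechorionated 5D wild-type embryos are dosed at 6 hpf (final DMSO 0.64%) and held statically at 28C. Caudal fin malformation is recorded as present or absent at 120 hpf under brightfield, excluding dead embryos.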

[12] = Tanguay_ZF_120hpf_PIG_legacy: (Legacy) Oregon State University Tanguay Lab 120 Hour Post-fertilization zebrafish Assay for Pigmentation Malformation (AID 2283650)
How it was run: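 Endpoint is incidence of abnormal pigmentation at 120 hpf in dechorionated 5D zebrafish exposed singly from 6 hpf at 28C, DMSO vehicle at 0.64%. Embryos dying by 24 or 120 hpf are excluded from scoring.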

[13] = Tanguay_ZF_120hpf_CIRC_legacy: (Legacy) Oregon State University Tanguay Lab 120 Hour Post-fertilization zebrafish Assay for Circulatory Malformation (AID 2283651)
How it was run: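 Binary circulatory-malformation call at 120 hpf via brightfield imaging, relative to DMSO controls. Embryos (5D strain, chorion removed) received static, light-shielded exposure at 28C.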

[14] = Tanguay_ZF_120hpf_SWIM_legacy: (Legacy) Oregon State University Tanguay Lab 120 Hour Post-fertilization zebrafish Assay for Swim Bladder Malformation (AID 2283654);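 further: swim bladder malformation in each larva scored yes or no under brightfield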
How it was run: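 Static waterborne exposure of single dechorionated Tropical 5D zebrafish embryos, 6–120 hpf, 28C, 0.64% DMSO final. Read-out: swim bladder malformation, present/absent, relative to DMSO negative control; trimethyltin chloride 5uM served as positive control.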

[15] = Tanguay_ZF_120hpf_TRUN_legacy: (Legacy) Oregon State University Tanguay Lab 120 Hour Post-fertilization zebrafish Assay for Truncated Body (AID 2283655)
How it was run: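 Single dechorionated zebrafish embryos received test chemical from 6 hpf in 0.64% DMSO, kept at 28C. At 120 hpf, brightfield inspection noted any truncated body.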

[16] = Tanguay_ZF_120hpf_NC_legacy: (Legacy) Oregon State University Tanguay Lab 120 Hour Post-fertilization zebrafish Assay for Notochord and Tail Malformation (AID 2283656)
How it was run: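 Binary notochord-distortion calls, made by brightfield inspection, form the read-out; activity is fitted in the positive direction against DMSO. Exposure ran statically from 6 to 120 hpf at 28C with 0.64% DMSO.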

[17] = read-out: kallikrein-3 (KLK3), KLK3 (gene 354); assay: LTEA_HepaRG_KLK3: Life Technologies and Expression Analysis (LTEA) Assay for kallikrein-3 (KLK3) using HepaRG (AID 2283652; active means hit-call score of the fitted dose curve at least 0.9, where 1 is the maximum; inactive means score below 0.9); settings: mRNA level, 48 h; actives raise or lower the signal
How it was run: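 KLK3 transcript levels were measured by TaqMan qRT-PCR with normalisation to three housekeeping genes. HepaRG cultures received chemicals for 48 h at up to 100 uM (half-log, 8 points, 0.5% DMSO vehicle), fitted in both directions against DMSO.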

[18] = read-out: solute carrier (SLC22A6), SLC22A6 (gene 9356); assay: LTEA_HepaRG_SLC22A6: Life Technologies and Expression Analysis (LTEA) Assay for solute carrier (SLC22A6) using HepaRG (AID 2283653; active means hit-call score of the fitted dose curve at least 0.9, where 1 is the maximum; inactive means score below 0.9); settings: mRNA level, 48 h; actives raise or lower the signal
How it was run: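 Gene-expression endpoint in HepaRG hepatic cells: duplicate 8-point concentration-response, highest 100 uM, 48 h treatment in serum-free medium with 0.5% DMSO. SLC22A6 expression measured by qRT-PCR, normalised to ACTB/GAPDH/POLR2A.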

[19] = read-out: solute carrier (SLC10A1), SLC10A1 (gene 6554); assay: LTEA_HepaRG_SLC10A1: Life Technologies and Expression Analysis (LTEA) Assay for solute carrier (SLC10A1) using HepaRG (AID 2283657; active means hit-call score of the fitted dose curve at least 0.9, where 1 is the maximum; inactive means score below 0.9); settings: mRNA level, 48 h; actives raise or lower the signal
How it was run: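 Cryopreserved HepaRG cells are thawed, plated and cultured 48 h; medium is then switched to serum-free induction medium and chemicals added (8 points, max 100 uM, 0.5% DMSO). After 48 h, RNA is isolated and SLC10A1 quantified by qRT-PCR.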

[20] = read-out: matrix metalloproteinase-1 (MMP1), MMP1 (gene 4312); assay: LTEA_HepaRG_MMP1: Life Technologies and Expression Analysis (LTEA) Assay for matrix metalloproteinase-1 (MMP1) using HepaRG (AID 2283658; active means hit-call score of the fitted dose curve at least 0.9, where 1 is the maximum; inactive means score below 0.9); settings: mRNA level, 48 h; actives raise or lower the signal
How it was run: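 In this screen, human liver HepaRG cultures receive each chemical in duplicate for 48 h (top 100 uM, 0.5% DMSO). MMP1 expression is then quantified by TaqMan qRT-PCR with ACTB/GAPDH/POLR2A normalization.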

Measured: AC50

[Cl-].[Cl-].[Hg+2]
active: [1] 4.25 µM | [2] 3.84 µM | [3] 1.05 µM | [4] 3.82 µM | [5] 3.12 µM | [6] 3.86 µM | [7] 3.82 µM | [8] 1.22 µM | [9] 3.87 µM | [10] 3.5 µM | [11] 1.08 µM | [12] 1.05 µM | [13] 3.58 µM | [14] 1.02 µM | [15] 3.83 µM

Clc1ccccc1Cl
not listed: [12] | [17] | [18] | [19] | [20]
inactive: all other assays above

CC(C)(OOC(C)(C)c1ccccc1)c1ccccc1
not listed: [12] | [17] | [18] | [19] | [20]
inactive: all other assays above

CC(C)(O)c1cnn2c(-c3ccc(F)c(-c4c(F)cccc4C#N)c3)cnc2n1
not listed: [8] | [12] | [16] | [17] | [18] | [19] | [20]
inactive: all other assays above

Nc1cc(Cl)cc(C(=O)O)c1Cl
not listed: [6] | [8] | [17] | [18] | [19] | [20]
inactive: all other assays above

CCC12COCN1COC2
not listed: [7] | [8] | [12] | [14] | [17] | [18] | [19] | [20]
inactive: all other assays above

CCN(CC)N=O
not listed: [8] | [12] | [13] | [17] | [18] | [19] | [20]
inactive: all other assays above

CC(C)COC(=O)c1ccccc1C(=O)OCC(C)C
active: [3] 30.5 µM | [4] 44.1 µM | [5] 29.7 µM | [9] 50.6 µM | [10] 45.5 µM
not listed: [8] | [12]
inactive: all other assays above
